Measurements: PubChem BioAssay (NCATS)
Inconclusive results are not listed. Calls of active or inactive are those of the source. Calls come from the whole dose curve; as a rule, active = well fitted inhibition curve with a large enough effect; inconclusive = small, poorly fitted or top-dose-only effect; inactive = no such curve, though single readings can be large or run the other way.

Assay: Primary qHTS for small molecule stabilizers of the endoplasmic reticulum resident proteome: Secreted ER Calcium Modulated Protein (SERCaMP) assay (AID 1508630)
Settings: SH-SY5Y GLuc-SERCaMP (Gaussia luciferase released on ER calcium loss) secretion, thapsigargin, luminescence; series mostly up to 38.4 µM; activity change, negative = inhibition: at the top concentration
Method in brief: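 GLuc-SERCaMP-expressing SH-SY5Y cells, pretreated 16 h with compound, are challenged with thapsigargin to empty ER calcium stores; after 4 h, coelenterazine is added directly to the medium and luminescence is imaged.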
% is set by controls: 0 for no effect and ±100 for the full control effect.

Compound | activity change, negative = inhibition
CO[C@H]1C(=O)[C@]2(C)[C@@H](OC)C[C@H]3OC[C@@]3(OC(C)=O)[C@H]2[C@H](OC(=O)c2ccccc2)[C@]2(O)C[C@H](OC(=O)[C@H](O)[C@@H](NC(=O)OC(C)(C)C)c3ccccc3)C(C)=C1C2(C)C | 48.3% (inactive)
CNC(=O)c1ccccc1Sc1ccc2c(C=Cc3ccccn3)n[nH]c2c1 | 0% (inactive)
O=c1c(O)c(-c2ccc(O)cc2)oc2cc(O)cc(O)c12 | 157% (inactive)
CCOC(CN1C(=O)[C@](CC(=O)Nc2ccc(C)cc2)(NC(=O)Nc2ccc(C)cc2)c2ccccc21)OCC | 3.31% (inactive)
COc1cc(NC(=O)c2ccc(-c3ccc(Cl)cc3)o2)cc(OC)c1 | 0% (inactive)
NC(=O)NN=Cc1ccc([N+](=O)[O-])o1 | 279% (inactive)
C[C@H]1[C@H](NC(=O)C(=NOC(C)(C)C(=O)O)c2csc(N)n2)C(=O)N1S(=O)(=O)O | -16.5% (inactive)
CC(C)n1cnc2c(NCCCCCCNC(=O)OC(C)(C)C)nc(NCCO)nc21 | 198% (inactive)
CC=CC(=O)N(CC)c1ccccc1C | 57.9% (inactive)
COC(=O)N[C@H](C(=O)N1CCC[C@@H]1c1ncc(-c2ccc(-c3ccc(-c4cnc([C@@H]5CCCN5C(=O)[C@@H](NC(=O)OC)C(C)C)[nH]4)cc3)cc2)[nH]1)C(C)C | 3.52% (inactive)
CN1[C@@H]2CCC[C@@H]1CC(NC(=O)c1nn(C)c3ccccc13)C2 (stereo partly drawn) | 3.56% (inactive)
CN(C)Cc1cccc(N=C(c2ccccc2)c2c(O)[nH]c3cc(C(=O)N(C)C)ccc23)c1 | 6.78% (inactive)
C[N+]1(C)[C@@H]2CC(OC(=O)[C@H](CO)c3ccccc3)C[C@H]1[C@H]1O[C@@H]12 (stereo partly drawn) | 7.46% (inactive)
CC(=O)N(C)C1(c2ccccc2)CCN(CCC[C@]2(c3ccc(Cl)c(Cl)c3)CCCN(C(=O)c3ccccc3)C2)CC1 | 275% (inactive)
CON=C(C(=O)N[C@@H]1C(=O)N2C(C(=O)OCOC(=O)C(C)(C)C)=C(C=Cc3scnc3C)CS[C@H]12)c1csc(N)n1 | 220% (inactive)
O=c1cc(N2CCOCC2)oc2c(-c3cccc4c3sc3ccccc34)cccc12 | 0% (inactive)
CC(C)OC(=O)CCCC=CC[C@@H]1[C@H](C=C[C@@H](O)COc2cccc(C(F)(F)F)c2)[C@H](O)C[C@@H]1O | 9.96% (inactive)

Compound | activity change, negative = inhibition
CC(C(=O)O)c1ccc(-c2ccccc2)c(F)c1 (stereo not drawn) | 71.8% (inactive)
CC(C)C(=O)Oc1ccc(CO)cc1[C@H](CCN(C(C)C)C(C)C)c1ccccc1 | -9.95% (inactive)
NC(CO)(CO)CCc1ccc(Sc2cccc(OCc3ccccc3)c2)cc1Cl | 317% (inactive)
CO[C@@H](C(=O)N1Cc2[nH]nc(NC(=O)c3ccc(N4CCN(C)CC4)cc3)c2C1)c1ccccc1 | -10.1% (inactive)
O=C(O)c1ccccc1C(=O)Nc1ccc(-c2ccccc2)cc1 | 73.5% (inactive)
COc1cc(O)c2c(c1)C(=O)c1cc(C)cc(O)c1C2=O | 369% [at 21.6 µM] (inactive)
NC1=N[C@@]2(c3cc(NC(=O)c4ccc(F)cn4)ccc3F)COC[C@@H]2CS1 | 25.7% (inactive)
CC(C)=CC[C@@H](O)C1=CC(=O)c2c(O)ccc(O)c2C1=O | 164% (inactive)
CO[C@H]1C=CC=C(C)C(=O)NC2=CC(=O)C(NCCN(C)C)=C(C[C@@H](C)C[C@H](OC)[C@@H](O)[C@@H](C)C=C(C)[C@@H]1OC(N)=O)C2=O | 0% (inactive)
CC1(C)O[C@H]2C[C@@H]3[C@H]4CCC5=CC(=O)C=C[C@]5(C)[C@@]4(F)[C@@H](O)C[C@]3(C)[C@]2(C(=O)CO)O1 | 97.7% (inactive)
Cc1ccc(/C=N/NC(=O)c2ccccc2Oc2ccccc2)o1 | 19.6% (inactive)
O=C(O)c1ccc(-c2cc3cccnc3c(-c3ccc4nonc4c3)n2)cc1 | 0% (inactive)
CC=CC[C@@H](C)C(=O)[C@H]1C(=O)N[C@@H](C(C)C)C(=O)N(C)CC(=O)N(C)[C@@H](CC(C)C)C(=O)N[C@@H](C(C)C)C(=O)N(C)[C@@H](CC(C)C)C(=O)N[C@@H](C)C(=O)N[C@H](C)C(=O)N(C)[C@@H](CC(C)C)C(=O)N(C)[C@@H](CC(C)C)C(=O)N(C)[C@@H](C(C)C)C(=O)N1C | 162% (inactive)
CO[C@H]1C[C@@H]2CC[C@@H](C)[C@@](O)(O2)C(=O)C(=O)N2CCCC[C@@H]2C(=O)O[C@H]([C@@H](C)C[C@@H]2CC[C@H](O)[C@H](OC)C2)CC(=O)[C@H](C)C=C(C)[C@@H](O)[C@@H](OC)C(=O)[C@H](C)C[C@H](C)C=CC=CC=C1C | -24.1% (inactive)
CC(C)(C)COc1ccc(-n2cc(C(=O)O)cn2)cc1C#N | 51.7% (inactive)
O=C(CCc1ccc(O)cc1)c1c(O)cc(O)cc1O[C@@H]1O[C@H](CO)[C@H](O)[C@H](O)[C@H]1O | 18.8% (inactive)
